Measured values as given in PubChem BioAssay (Tox21).
Several values for one entry are separate records, joined by “and”; a condition that tells them apart may be missing. Equal values may be shown once. Values without a mark were called inactive. Results filed as inconclusive are left out. Entries that show only a call come without a potency. Activity calls are given as the source filed them. The call rests on the fitted dose curve; in most records, active means well fitted curve in the direction sought with a large enough effect in the repeat runs; inconclusive means weak or mixed curves; inactive means no such curve, though single readings can be large; an effect the other way counts as inactive or inconclusive.

Key:
[1] = A CellTox Green Cytotoxicity Assay to monitor cytotoxicity in HEK293 cells - 32 hour (AID 1224881); further: nearly all actives have a fitted effect of over 40% in size; further: potency means the concentration at half of the fitted maximal effect
How it was run: (§1)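 Tox21 screen in HEK293: membrane-impermeant cyanine dye fluoresces on binding dead-cell DNA; compound pinned 5 h post-seeding, plates held at 37 C, signal read repeatedly through 40 h.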

[2] = A CellTox Green Cytotoxicity Assay to monitor cytotoxicity in HepG2 cells - 0 hour (AID 1224882); further: nearly all actives have a fitted effect of over 35% in size; further: potency means the concentration at half of the fitted maximal effect
How it was run: (§2)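 Measurements at 0, 8, 16, 24, 32 and 40 h of treatment captured CellTox Green fluorescence in HepG2 cells that had been co-plated with reagent and preincubated 5 h at 37 C/5% CO2.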

[3] = A CellTox Green Cytotoxicity Assay to monitor cytotoxicity in HepG2 cells - 32 hour (AID 1224883); further: nearly all actives have a fitted effect of over 50% in size; further: potency means the concentration at half of the fitted maximal effect
How it was run: as §2

[4] = qHTS RealTime-Glo MT Cell Viability Assay in HepG2 cells - 16 hour (AID 1224885); further: nearly all actives have a fitted effect of over 50% in size; further: potency means the concentration at half of the fitted maximal effect
How it was run: (§3)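 Cell number in HepG2 cultures estimated from NanoLuc luminescence generated by metabolic reduction of a prosubstrate by living cells. The homogeneous, nonlytic format allowed repeated reads at 0, 8, 16, 24, 32 and 40 h of compound exposure.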

[5] = qHTS RealTime-Glo MT Cell Viability Assay in HEK293 cells - 24 hour (AID 1224886); further: nearly all actives have a fitted effect of over 50% in size; further: potency means the concentration at half of the fitted maximal effect
How it was run: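 Homogeneous bioluminescent viability format in HEK293 cells (600 cells/well). Following 5 h at 37 C/5% CO2, 23 nL compound was pintooled; the signal was measured repeatedly during 40 h incubation.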

[6] = qHTS RealTime-Glo MT Cell Viability Assay in HEK293 cells - 8 hour (AID 1224887); further: nearly all actives have a fitted effect of over 50% in size; further: potency means the concentration at half of the fitted maximal effect
How it was run: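 HEK293 + NanoLuc + prosubstrate, 600 cells/well; 5 h, 37 C/5% CO2; compound 23 nL in DMSO by pintool; 37 C; luminescence read at 0, 8, 16, 24, 32 and 40 h time points.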

[7] = A CellTox Green Cytotoxicity Assay to monitor cytotoxicity in HEK293 cells - 16 hour (AID 1224888); further: nearly all actives have a fitted effect of over 35% in size; further: potency means the concentration at half of the fitted maximal effect
How it was run: as §1

[8] = qHTS RealTime-Glo MT Cell Viability Assay in HepG2 cells - 0 hour (AID 1224889); further: nearly all actives have a fitted effect of over 50% in size
How it was run: as §3

[9] = A CellTox Green Cytotoxicity Assay to monitor cytotoxicity in HEK293 cells - 8 hour (AID 1224884); further: nearly all actives have a fitted effect of over 35% in size; further: potency means the concentration at half of the fitted maximal effect
How it was run: as §1

[10] = A CellTox Green Cytotoxicity Assay to monitor cytotoxicity in HepG2 cells - 8 hour (AID 1224890); further: nearly all actives have a fitted effect of over 45% in size; further: potency means the concentration at half of the fitted maximal effect
How it was run: as §2

Row | Compound | Potency [1] | Potency [2] | Potency [3] | Potency [4] | Potency [5] | Potency [6] | Potency [7] | Potency [8] | Potency [9] | Potency [10]
1 | O=C1c2ccccc2Cc2ccccc21 | inactive | inactive | inactive | inactive | inactive | inactive | inactive | inactive | – | –
2 | CCCCCCCCCCCCCCCCCC[N+](C)(C)C | 21.9 µM (active) | inactive | 49.1 µM (active) | – | 19.6 µM (active) | 49.1 µM (active) | 49.1 µM (active) | inactive | 39 µM (active) | –
3 | OCCCCCCCCCCCCBr | inactive | inactive | inactive | inactive | – | inactive | inactive | inactive | inactive | inactive
4 | Nc1nc2ccccc2n1Cc1ccc(F)cc1 | inactive | inactive | 23.9 µM (active) | inactive | – | inactive | inactive | – | inactive | inactive
5 | CC(C)CCCCCCCCCCCCCCC(=O)O | inactive | inactive | inactive | inactive | – | – | inactive | inactive | inactive | inactive
6 | N=C1C=CC(=C(c2ccc(N)cc2)c2ccc(N)cc2)C=C1 | inactive | inactive | inactive | – | 3.47 µM (active) | – | inactive | – | inactive | inactive
7 | CC(=O)SC[C@@H](Cc1ccccc1)C(=O)NCC(=O)OCc1ccccc1 | inactive | inactive | inactive | inactive | inactive | inactive | inactive | inactive | – | inactive
8 | NNc1nc(-c2ccc([N+](=O)[O-])cc2)cs1 | inactive | inactive | inactive | – | 24.5 µM (active) | inactive | inactive | inactive | – | inactive
9 | Cc1ccc(O)c(C(C)(C)C)c1 | 43.6 µM (active) | inactive | 43.6 µM (active) and 34.7 µM (active) | inactive | inactive | – | inactive | – | – | 48.9 µM (active) and 38.9 µM (active)
10 | CN(C)[C@@H]1C(=O)C(C(N)=O)=C(O)[C@@]2(O)C(=O)C3=C(O)c4c(O)ccc(Cl)c4[C@@H](O)[C@H]3C[C@@H]12 | inactive | inactive | inactive | inactive | inactive | inactive | inactive | inactive | – | inactive
11 | CCCCCCCCCCn1cc[n+](CCCCCCCCCC)c1C | 19.5 µM (active) | inactive | 17.4 µM (active) | 21.9 µM (active) | 2.19 µM (active) | 21.9 µM (active) | 19.5 µM (active) | inactive | – | 39 µM (active)
12 | Oc1cc2ccccc2c2ccccc12 | 17.4 µM (active) | inactive | 11 µM (active) | 11 µM (active) | 9.77 µM (active) | 3.47 µM (active) | inactive | – | – | inactive
13 | CC(C)C(C)(C)C(C)(C)C(C)(C)S | inactive | inactive | inactive | inactive | inactive | – | – | – | – | inactive
14 | CCCC(c1cc(C(C)(C)C)c(O)cc1C)c1cc(C(C)(C)C)c(O)cc1C | 49.6 µM (active) | inactive | 35.1 µM (active) | 44.2 µM (active) | 22.1 µM (active) | 44.2 µM (active) | – | inactive | – | –
15 | CCN(CC)CCCC(C)Nc1c2ccc(Cl)cc2nc2ccc(OC)cc12 (configuration not stated) | 7.56 µM (active) | 21.3 µM (active) | 6.74 µM (active) | 9.52 µM (active) | 4.25 µM (active) | 5.35 µM (active) | 23.9 µM (active) | inactive | – | 16.9 µM (active)
16 | O=C(Nc1cccc(C(F)(F)F)c1)c1cc(Br)cc(Br)c1O | inactive | inactive | 17.4 µM (active) | – | 4.9 µM (active) | inactive | inactive | – | – | –
17 | CCCCCCCCCCCCc1ccc(O)cc1 | 49 µM (active) | inactive | 15.5 µM (active) | 43.6 µM (active) | 43.6 µM (active) | 43.6 µM (active) | 49 µM (active) | inactive | – | 17.4 µM (active)
18 | COCCCC/C(=N\OCCN)c1ccc(C(F)(F)F)cc1 | inactive | inactive | 26.8 µM (active) | inactive | – | inactive | inactive | – | – | inactive
